Here are results for 49 molecules from PubChem BioAssay AID602293 (National Center for Advancing Translational Sciences (NCATS), 2012).

In all, about 1,300 compounds went through this assay and about 30 (2%) were called active. Inconclusive results (about 10%) are left out. Many of the other results were omitted from the sample, so actives are more common in it than they were. Unmarked numbers belong to inactive results. Calls follow the shape of the dose curve; as a rule, active = well fitted inhibition curve with a large enough effect; inconclusive = small, poorly fitted or top-dose-only effect; inactive = flat fitted curve, though single readings scatter.
% is scaled to controls: 0 for no effect and ±100 for the full control effect; potency is read from the fitted curve at half-maximal effect.

This experiment in a line: qHTS for antagonists of the Thyroid Stimulation Hormone Receptor: Hit Validation in HTRF Activity in a Luteinizing Hormone Receptor Cell Line. The conditions noted are these: LHR-expressing cell line, cAMP HTRF, antagonist mode; series mostly up to 58 µM; activity change, negative = inhibition: at the top concentration. From the text: The thyroid-stimulating hormone receptor (TSHR) is a member of the 7 trans-membrane-spanning receptor (7TMR) family of cell surface receptors. TSHR-mediated hyperthyroidism is important in thyroid pathology. The development of small molecule antagonists of TSHR may lead to therapeutic approaches for TSHR-mediated hyperthyroidism caused by constitutively activating mutations or stimulating auto-antibodies associated with Graves' disease. Graves' disease is the leading cause of hyperthyroidism and is caused by autoantibodies that stimulate TSHR (TsAbs) causing thyroid growth and unregulated overproduction of thyroid hormones and existing treatments have liabilities (agranulocytosis). In addition, TSHRs are known to be expressed in multiple extrathyroidal tissues including bone, brain, kidney, testis, fat and cells of the immune system but the role of the TSHR in these tissues is not clear. Therefore, TSHR antagonists/inverse agonists could be used as probes of extrathyroidal TSHR function. Finally, TSHR inverse agonists, which are a subclass of antagonists that inhibit agonist-independent (or basal or constitutive) TSHR signaling, could be used to inhibit TSH-independent signaling in patients with recurrent or metastatic thyroid cancer who are receiving thyroid hormone to suppress TSH.
In collaboration between scientist from the NCGC and the NIDDK, a miniaturized HTRF high-throughput screen was developed. It's a cell based assay, where an anti cAMP antibody contains a fluorescent cryptate tag (excitation 337 nm; emission 620 nm) and the acceptor is cAMP-d2 (excitation 620 nm; emission 665 nm). When antibody and cAMP-d2 interact and are excited by a 337 nm light, a FRET occurs resulting in emission at 665 nm. The assay is competition between cAMP-d2 and cAMP (from the cell lysate). The homogeneous protocol allows for one step dispense after stimulation that is automation friendly. In order to confirm specificity of the compounds to the TSHR, a confirmatory assay was conducted on a similar family member, the Luteinizing Hormone (LH) receptor, transfected into a HEK 293 cell line, using an orthogonal detection technology to measure cAMP stimulation: antibody-based Homogeneous Time Resolved Fluorescence (HTRF).
NIH Chemical Genomics Center [NCGC]
NIH Molecular Libraries Probe Centers Network [MLPCN]
Assay Provider: Marvin Gershengorn, NIDDK
Homogeneous Time Resolved Fluorescence (HTRF) cAMP Assay. HEK 293 cells stably transfected with a vector containing the LH receptor and maintained under hygromycin selection were obtained from the laboratory of Dr. Marvin Gershengorn. Compounds were assayed using a HTRF cAMP detection kit (Cisbio) on the LH receptor transfected cell line. Briefly, 750 cells were plated in 2.5 ul/well of complete media (DMEM containing 10 % FCS, and 100 uM RO 20-1724) in 1536 well solid bottom white plates and 23 nl/well compound in DMSO solution or controls was added. Following 30 minute incubation at room temperature, 2.5 ul/well of labeled d2 cAMP and 2.5 ul/well of anti-cAMP antibody (both diluted 1:20 in lysis buffer) were added to each well using a flying reagent dispenser (Aurora Discovery, San Diego) . Plates were measured using the Envision plate reader (PerkinElmer, Boston, MA) with excitation at 330 nm and emissions of 615 nm and 660 nm.
`COc1cc(/C=N/OCC(=O)NC23CC4CC(CC(C4)C2)C3)ccc1OCc1ccccc1`: the “activity change, negative = inhibition” value was -8.02%.

`CCOC(=O)CCCCCC(=O)Nc1ccc2c(c1)CC(=O)N([C@H](C)CO)C[C@@H](C)[C@H](CN(C)Cc1ccc3c(c1)OCO3)O2`: the “activity change, negative = inhibition” value was 1.07%.

Regarding `COc1cc(C(C)=O)ccc1OCC(=O)Nc1ccc(Cl)c(S(=O)(=O)N2CCOCC2)c1`, the “activity change, negative = inhibition” value is -7.28%.

Take `CN(C)c1ccc(NC(=S)c2ccc3ccccc3n2)cc1`: the “activity change, negative = inhibition” value is 1.72%.

As to `CCc1ccccc1NC(=O)CN1CCN(C(=O)CNC(=O)Cc2cccc3ccccc23)CC1`, the “activity change, negative = inhibition” value is 1.56%.

For the molecule `CCSc1nsc(NC(=O)Nc2cccc(OC)c2)n1`, the “activity change, negative = inhibition” value is 1.44%.

With `CN(c1ccccc1)S(=O)(=O)c1ccc(NC(=O)c2nc(S(C)(=O)=O)ncc2Cl)cc1`, the Potency is 30.1 µM (active).

Take `O=C(NC1CCCCC1)C(c1cccs1)N(Cc1cccs1)C(=O)c1cccs1` (centres undefined): the “activity change, negative = inhibition” value is -9.17%.

As for `Cc1ccc(-n2c(Cl)c(Cl)nc(Cl)c2=O)cc1`, the Potency is 37.9 µM (active).

With `CCN(CC)S(=O)(=O)c1ccc(Oc2ccc(S(=O)(=O)N(CC)CC)cc2)cc1`, the “activity change, negative = inhibition” value is -2.52%.

For `O=C(O)c1ccc(Cl)cc1Nc1nc2cc(Cl)ccc2o1`, the “activity change, negative = inhibition” value was -1.31%.

`O=C(Nc1ncc(S(=O)(=O)c2ccc([N+](=O)[O-])cc2)s1)c1ccccc1F`: the “activity change, negative = inhibition” value is -0.0884%.

Consider `CCCCCCOc1ccc(NC(=O)CC2C(=O)N(CC)C(=S)N2Cc2ccco2)cc1` (centres undefined), for which the “activity change, negative = inhibition” value is 0.236%.

Regarding `Cc1ccccc1NC(=O)c1cc2ccccn2n1`, the “activity change, negative = inhibition” value was 2.78%.

Consider `COc1ccc(CCNC2=C(Cl)C(=O)N(CCc3ccc(OC)c(OC)c3)C2=O)cc1OC`, for which the Potency is 37.9 µM (active).

Consider `CCn1c(Cl)c(C=O)s/c1=N\S(=O)(=O)c1ccccc1`, for which the Potency is 37.9 µM (active).

Turning to `O=C1C=CC(=O)N1CCCCCCN1C(=O)C=CC1=O`, the Potency is 33.8 µM (active).

Consider `COC(=O)c1ccc(CN2C(=O)NC(Cc3c[nH]c4ccccc34)C2=O)cc1` (centres undefined), for which the “activity change, negative = inhibition” value was 0.496%.

In the case of `CC(C)(C)C(=O)NC(NC(=S)Nc1sc2c(c1C#N)CCCC2)C(Cl)(Cl)Cl` (centres undefined), the “activity change, negative = inhibition” value was 0.759%.

Turning to `O=C(Nc1ncc(S(=O)(=O)c2ccc([N+](=O)[O-])cc2)s1)c1cccc2ccccc12`, the “activity change, negative = inhibition” value is 0.232%.

For `CCCCn1c(-c2c(Cl)c(C)nn2C)n[nH]c1=S`, the “activity change, negative = inhibition” value is 2.87%.

With `O=C(Nc1ccc(Cl)c(Cl)c1)Nc1ccccc1O`, the “activity change, negative = inhibition” value was -3.37%.

Take `O=C(Nc1ncc(S(=O)(=O)c2ccc([N+](=O)[O-])cc2)s1)c1ccc2ccccc2c1`: the “activity change, negative = inhibition” value is -3.12%.

As to `O=C(OCn1ncc(Cl)c(Cl)c1=O)c1ccccc1Cl`, the “activity change, negative = inhibition” value is -5.91%.

With `CSc1nnc(C(C)(C)C)c(=O)n1/N=C/c1c(O)ccc2ccccc12`, the “activity change, negative = inhibition” value was 1.35%.

Regarding `CCOC(=O)c1sc(NC(=O)CSc2n[nH]c(-c3ccncc3)n2)c(C#N)c1C`, the “activity change, negative = inhibition” value is 0.55%.

With `Cc1ccc(-c2cc(C(=O)Nc3ccncc3)c3ccccc3n2)cc1`, the “activity change, negative = inhibition” value is -2.05%.

Take `CC(=O)c1ccc(N(C(=O)CNC(=O)c2ccco2)C(C(=O)NC2CCCC2)c2ccncc2)cc1` (centres undefined): the “activity change, negative = inhibition” value was -0.321%.

As to `O=C1CCCN1c1ccc(S(=O)(=O)Oc2ccc(Cl)cc2)cc1[N+](=O)[O-]`, the “activity change, negative = inhibition” value was -4.4%.

On to `Cn1c2c(c(=O)[nH]c1=O)C(c1ccc(O)cc1)C1=C(N2)c2ccccc2C1=O` (centres undefined), for which the “activity change, negative = inhibition” value was -0.454%.

With `Cc1nc(NCCc2ccccc2)c(C#N)c(C)c1[N+](=O)[O-]`, the “activity change, negative = inhibition” value was -0.65%.

Turning to `CC(C)Cc1nc2oc3c(Cl)ncnc3c2c2c1CCC2`, the “activity change, negative = inhibition” value is -4.6%.

In the case of `CCCSc1nsc(NC(=O)Nc2ccc(F)cc2F)n1`, the “activity change, negative = inhibition” value was -2.2%.

For the molecule `CCC(C)(C)C1CCC(NC(=O)N2CCN(c3ccccc3O)CC2)CC1` (centres undefined), the “activity change, negative = inhibition” value was -0.692%.

With `O=C(Nc1ccc(Oc2ccc(Cl)cc2)c(Cl)c1)c1cc(I)cc(I)c1O`, the “activity change, negative = inhibition” value is -0.309%.

Consider `O=C(NCCC1=CCCCC1)C1CCCN(S(=O)(=O)c2ccccc2)C1` (centres undefined), for which the “activity change, negative = inhibition” value is -0.0889%.

Consider `CC(Sc1nnc(-c2cccs2)n1Cc1ccccc1)C(=O)NCc1ccc2c(c1)OCO2` (centres undefined), for which the “activity change, negative = inhibition” value is -1.32%.

As for `N=c1oc2ccccc2cc1C(=O)NC1CCCCCC1`, the “activity change, negative = inhibition” value was -0.828%.

In the case of `O=C(CSc1ccc(F)cc1)N1CCC(c2nc3ccccc3s2)CC1`, the “activity change, negative = inhibition” value was -2.02%.

On to `Cc1cccc(OCC(=O)Nc2nc3ccc([N+](=O)[O-])cc3s2)c1C`, for which the “activity change, negative = inhibition” value was 2.41%.

In the case of `O=S(=O)(c1cc(C(F)(F)F)ccc1Cl)N1CCN(c2ncnc3ccccc23)CC1`, the “activity change, negative = inhibition” value is -3.64%.

Turning to `C=C(C)CNc1cc(S(=O)(=O)N2CCOCC2)ccc1Oc1ccccc1`, the “activity change, negative = inhibition” value was -2.45%.

As to `Cn1c(=O)c(C(=O)NNC(=O)c2cccc(Cl)c2)c(O)c2ccccc21`, the “activity change, negative = inhibition” value is -1.11%.

Consider `Brc1ccc(CNc2ccc3ncccc3c2)cc1`, for which the “activity change, negative = inhibition” value was 0.575%.

Take `CC(C)c1nnc(NC(=O)c2nc(S(=O)(=O)Cc3ccccc3F)ncc2Cl)s1`: the “activity change, negative = inhibition” value was -6.24%.

In the case of `CC(C)Cn1c(-c2csc3c2CCCC3)n[nH]c1=S`, the “activity change, negative = inhibition” value is 2.71%.

Take `CCOc1ccc2nc(SC3CC(=O)N(c4ccccc4)C3=O)sc2c1` (centres undefined): the “activity change, negative = inhibition” value is 1.87%.

For `COc1ccc(S(=O)(=O)N2CCOC23CCN(C(=O)c2ccc(Cl)cc2Cl)CC3)cc1`, the “activity change, negative = inhibition” value was -0.906%.

Take `COC(=O)c1ccc(NC(=O)c2nc(S(=O)(=O)Cc3cccc(C)c3)ncc2Cl)cc1`: the “activity change, negative = inhibition” value is -1.75%.
